PNC inhibitor = High Content Assay for Compounds that inhibit the Assembly of the Perinucleolar Compartment; PC3M PTB-GFP, PNC prevalence imaging, 16 h; hits give low values; activity change (PNC), negative = inhibition, % at 10 µM; hit rate 3.1% among 140,000;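 active = readout at or below -70, meaning at least 70% loss of cells showing the perinucleolar compartment, a nuclear body marking cancer cells; inconclusive = readout between -30 and a set limit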;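 note: plate controls were DMSO wells for no effect and camptothecin positive control wells for full effect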
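PC3M cells stably expressing PTB-GFP, 750–1000 cells/well, treated 16 h at 37 °C with compound (23 nl of library stock), in duplicate. After paraformaldehyde fixation and Hoechst stain, imaged at 20x; PNC prevalence scored by image analysis.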
ALDH1A1 inh = qHTS Assay for Inhibitors of Aldehyde Dehydrogenase 1 (ALDH1A1); Purified ALDH1A1, NADH fluorescence, propionaldehyde substrate; hit rate 7.3% among 220,000; Potency, µM (highest dose often 75.3 µM), inactives show at the top dose activity, negative = inhibition, most hits filed as inhibitors;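 note: potency is the fitted concentration of half-maximal effect; plate controls were no enzyme wells and a reference inhibitor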
HPGD inh = qHTS Assay for Inhibitors of HPGD (15-Hydroxyprostaglandin Dehydrogenase); 15-hydroxyprostaglandin dehydrogenase [NAD(+)] (Homo sapiens), P15428; purified HPGD, NADH fluorescence kinetic, PGE2 substrate; Potency, µM, for the others: at the top dose activity change, negative = inhibition, usual class: inhibitors; hit rate 4.3% among 150,000; AID 894, 2007; note: potency is the fitted concentration of half-maximal effect
Target sequence (P15428 whole entry, looked up): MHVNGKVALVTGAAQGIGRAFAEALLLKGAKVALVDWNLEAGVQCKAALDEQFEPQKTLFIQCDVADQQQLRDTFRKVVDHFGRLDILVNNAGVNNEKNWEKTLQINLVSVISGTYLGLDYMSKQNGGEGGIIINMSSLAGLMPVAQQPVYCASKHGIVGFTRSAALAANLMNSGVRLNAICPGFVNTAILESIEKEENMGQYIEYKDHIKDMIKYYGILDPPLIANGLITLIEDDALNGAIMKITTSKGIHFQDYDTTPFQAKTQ
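20 nM HPGD preincubated 15 min at room temperature with compound in 50 mM Tris-HCl pH 8, 0.01% Tween 20. Started with 1 mM NAD+ and 30 uM prostaglandin E2; NADH fluorescence (360/450 nm) read 5 times over 30-s intervals, last minus first.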
An asterisk follows results filed as active; ? = inconclusive; . = not tested or not shown; [ ] = dose if it differs, or a comment. This is a sample that favours compounds with a hit; in the whole collection about 11% have one here. Unless noted, calls come from the whole dose curve; as a rule, active = well fitted inhibition curve with a large enough effect (not every such curve was filed as active); inconclusive = small, poorly fitted or top-dose-only effect, or another doubt; inactive = no such curve, though single readings can be large or run the other way. Unless noted, % is set by controls: 0 for no effect and ±100 for the full control effect.

SMILES	PNC inhibitor	ALDH1A1 inh	HPGD inh
Cc1cccc(CNc2nc(-c3ccc(C(=O)N(C)C)cc3)nc3ccccc23)c1	.	-8%	25µM*
COc1ccccc1OCc1ccc(C(=O)NN)cc1	-1	14µM*	-1%
Cc1ccc2nc(-c3ccc(NC(=O)COC(=O)c4ccc(=O)[nH]c4)cc3)sc2c1	-1	3.5µM*	?
O=C1[C@@H]2[C@@H]3C[C@@H]([C@H]4ON=C(c5ccc(OCc6ccccc6)cc5)[C@@H]34)[C@@H]2C(=O)N1c1ccc2c(c1)OCO2	?	2%	-13%
COc1cc(NC(=S)Nc2cccnc2)cc(OC)c1	?	32µM*	28µM*
COCCN1C(=O)c2ccccc2C(C(=O)N2CCN(c3ccccc3)CC2)C1c1ccc(F)cc1 (configuration not stated)	5	5%	-7%
CCOC(=O)c1nc(-c2ccc(OC)c(OC)c2)no1	.	11%	.
C=C(C)C1CCC(C)=C1CC(C)(C)/C=N\n1cnnc1 (configuration not stated)	-20	22µM*	-14%
Cc1sc(NC(=O)Cc2ccc3c(c2)OCO3)nc1-c1ccc2c(c1)CCN2C(=O)c1cccc(F)c1	-119*	?	-20%
C=CCN1C(=O)C2(C(C(=O)c3ccc(C)o3)=C(O)C(=O)N2CCCN2CCOCC2)c2ccccc21 (configuration not stated)	?	21%	.
Cc1ccc(NC(=O)Nc2ccc(C(=O)N3CCOCC3)cc2)cc1	?	8%	-27%
Cc1cc(NC(=O)CSc2nnc3ccccn23)no1	.	13%	.
Cc1cccc(Cn2cnc3c(nnn3Cc3ccc(Cl)cc3)c2=O)c1	60	18%	13µM*
CCCn1cnc2c(SCC(=O)O)nc(N)nc21	.	10%[13.5 µM]	-2%
CCOC(=O)Cn1nnc(-c2cccc(OC)c2)n1	?	-1%	10%
CCCCC/C=C\C=C\[C@@H](O)CCCCCCCC(=O)O	.	-4%	-5%
CNc1ccnc(-c2ccccc2CN(C)C)n1	.	3%	-8%
CCOc1ccc2nc(NC(=S)N(C)C)sc2c1	36	25µM*	14µM*
O=C(Nc1c2c(nc3ccccc13)CCCC2)c1ccccc1Cl	-28	6%	-9%
CC(C)NC(=O)CSc1nc(N)c(NC(=O)c2ccco2)c(=O)[nH]1	.	10%	.
COc1ccc(Cc2nnc(SCC(=O)N3CCCC(C)C3)o2)cc1 (configuration not stated)	.	0.89µM*	.
COc1ccc(CNC(=O)C2CCN(S(=O)(=O)c3cc(OC)ccc3OC)CC2)cc1	-11	?	-7%
Cc1ccc(N2C(=O)CC(c3c[nH]c4ccccc34)C2=O)cc1 (configuration not stated)	.	-3%	.
CCCC(CCC)C(=O)Nc1ccc2c(c1)N(C(=O)CCN1CCN(C)CC1)c1ccccc1CC2	.	3%	.
O=C(O)c1cc(NN=Nc2cccc([N+](=O)[O-])c2)cc([N+](=O)[O-])c1	.	20µM*	.
SMILES	PNC inhibitor	ALDH1A1 inh	HPGD inh
CC(C)(C)c1ccc(S(=O)(=O)N2CC(=O)Nc3ccccc32)cc1	-26	?	-14%
CCOC(=O)C1=C(C)OC(N)=C(C#N)C1c1ccsc1 (configuration not stated)	-18	?	-19%
Cn1c(Cn2nnc3ccccc32)nnc1SCC(=O)N1c2ccccc2Sc2ccccc21	1	5%	-10%
O=C(NC1CCCCC1)C(c1ccc(F)cc1)N(CCN1CCOCC1)C(=O)c1ccc(-c2ccccc2)[nH]1 (configuration not stated)	.	4%	.
COC(=O)C(=C/C(C)=C/c1cccnc1)C(=O)OC	.	-7%	.
O=C(COC(=O)C12CC3CC(CC(C3)C1)C2)Nc1ncc(Cl)cc1Cl	-88*	?	-10%
COc1cccc(Sc2ccccc2/C=N/NC(N)=O)c1	.	12%	.
O=C(COc1ccc([N+](=O)[O-])cc1)NCCC1=CCCCC1	-14	10µM*	-11%
COc1cc(O)c(C(=O)/C=C/c2ccccc2)c(O)c1	.	8%[13.5 µM]	.
CC12CCC3C(CC3(C)C)C(C)(CCC1=O)O2 (configuration not stated)	.	16%	1%
CCC(=O)Nc1sc2c(c1C(N)=O)CCC2	-100*	-17%	-14%
CCN(CC)CCNC(=O)c1cc2cc(Br)ccc2s1	.	4%	.
Cc1nn(CC(C)C)c(=S)[nH]c1=O	-83*	-11%	-10%
O=C(CC1Sc2ncnn2C1=O)Nc1ccc(Br)cc1 (configuration not stated)	1	7.9µM*	16µM*
CCN1C(=O)c2ccc(C(=O)Nc3ncc(C)s3)cc2C1=O	.	2.2µM*	.
CC(NC(=O)C1CCC1)c1ccc2c(c1)OCO2 (configuration not stated)	28	9%	20µM*
Cc1ccc2nc(C)/c(=N\O)c(C)nc2c1	14	9%	-9%
CCCc1cc(C(=O)Nc2nccs2)cs1	-26	?	10µM*
O=C1CN(C(=O)CSc2nnc(Nc3ccccc3)s2)c2ccccc2N1	?	28µM*	2.2µM*
CC(=O)Nc1cccc(OCC(=O)Nc2ccc(F)cc2)c1	25	-2%	-3%
Cc1ccc(NC(=O)c2cc(-c3ccco3)on2)cc1C	5	?	?
Cc1[nH]nc2c1C(c1ccccc1F)CC(=O)N2 (configuration not stated)	-106*	22µM*	-18%
O=c1cnc2cnc(Nc3ccccc3)nc2n1C[C@H]1CCCO1	.	-2%	-10%
CCN(CC)c1ccc(C=C2C(=O)OC(c3ccccc3)OC2=O)cc1 (configuration not stated)	.	0.28µM*	.
Cc1cccc(C)c1OCCN1C(=O)NC(C)(c2ccccc2)C1=O (configuration not stated)	.	5%	.
SMILES	PNC inhibitor	ALDH1A1 inh	HPGD inh
COc1ccc(C2CC(=O)c3c([nH]c(C(=O)OC(C)C)c3C)C2)cc1OC (configuration not stated)	33	5%	-16%
CCOCC(=O)Nc1nc2c(s1)C(=O)CC(C)(C)C2	-15	?	?
CNC(=O)/C(C#N)=C/c1c(N2CC(C)OC(C)C2)nc2ccccn2c1=O (configuration not stated)	18	-3%	?
O=C(O)Cn1cc(/C=C/[N+](=O)[O-])c2ccccc21	.	-11%	.
O=C(CSc1nc(-c2ccc(F)cc2)cs1)N1CCN(C(=O)c2ccco2)CC1	-10	14µM*	?
CCCCNc1c(NC(C)=O)c(=O)oc2ccccc12	?	6%	-2%
OCCSc1nc(N2CCOCC2)nc(N2CCOCC2)n1	.	10%	.
O=C(c1cc(C(F)(F)F)cc(C(F)(F)F)c1)N1CCC[C@@]2(CCN(Cc3nccs3)C2)C1	.	1%	1%
COc1cc(/C=N/Nc2ccc(Cl)cc2)ccc1OC(=O)c1cccs1	57	-23%	-9%

Screening data deposited in PubChem by National Center for Advancing Translational Sciences (NCATS).
